According to PubChem BioAssay (NCI):
This is part of a sample that, as a whole, favours compounds with a hit. Of some 83,000 tested, about 20% had one in any assay.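 Method: cells in 96-well plates; compound added at one concentration; 48 h incubation; percent growth measured; values under 10 scored active.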 Values without a mark were called inactive. The source made the active and inactive calls.

Legend:
Assay in all cases: NCI-60 one-dose screen, 48 h (100 = growth as untreated, 0 = no growth, -100 = all killed)
Conditions in all cases: 10 µM unless noted
DU-145 prostate = test system: DU-145 prostate
K-562 leukemia = test system: K-562 leukemia
MALME-3M melanoma = test system: MALME-3M melanoma
MDA-MB-231 breast = test system: MDA-MB-231 breast
RXF 393 renal = test system: RXF 393 renal
SF-268 CNS = test system: SF-268 CNS
SF-295 CNS = test system: SF-295 CNS
SF-539 CNS = test system: SF-539 CNS
UACC-257 melanoma = test system: UACC-257 melanoma
M14 melanoma = test system: M14 melanoma
HCT-15 colon = test system: HCT-15 colon
HT29 colon = test system: HT29 colon
SNB-19 CNS = test system: SNB-19 CNS
U251 CNS = test system: U251 CNS
PC-3 prostate = test system: PC-3 prostate
SK-MEL-5 melanoma = test system: SK-MEL-5 melanoma
UACC-62 melanoma = test system: UACC-62 melanoma
LOX IMVI melanoma = test system: LOX IMVI melanoma
SK-MEL-28 melanoma = test system: SK-MEL-28 melanoma

Compound: CN(CCC#N)C(=O)Nc1ccccc1
- growth (DU-145 prostate): 115%
- growth (K-562 leukemia): 96.2%
- growth (MALME-3M melanoma): 100%
- growth (MDA-MB-231 breast): 116%
- growth (RXF 393 renal): 114%
- growth (SF-268 CNS): 106%
- growth (SF-295 CNS): 109%
- growth (SF-539 CNS): 105%
- growth (UACC-257 melanoma): 94.1%
- growth (M14 melanoma): 109%
- growth (HCT-15 colon): 104%
- growth (HT29 colon): 94.6%
- growth (SNB-19 CNS): 109%
- growth (U251 CNS): 102%
- growth (PC-3 prostate): 99.5%
- growth (SK-MEL-5 melanoma): 110%
- growth (UACC-62 melanoma): 101%
- growth (LOX IMVI melanoma): 96.2%
- growth (SK-MEL-28 melanoma): 112%

Compound: O=CN1N=C(c2ccc3c(c2)OCO3)CC1c1cccc(Nc2ccnc3cc(C(F)(F)F)ccc23)c1 (centres undefined)
- growth (DU-145 prostate): 86.4%
- growth (K-562 leukemia): 37%
- growth (MALME-3M melanoma): 101%
- growth (MDA-MB-231 breast): 78.2%
- growth (RXF 393 renal): 86.4%
- growth (SF-268 CNS): 65.4%
- growth (SF-295 CNS): 83.1%
- growth (SF-539 CNS): 90.5%
- growth (UACC-257 melanoma): 86.8%
- growth (M14 melanoma): 78.6%
- growth (HCT-15 colon): 70.9%
- growth (HT29 colon): 73.4%
- growth (SNB-19 CNS): 89.8%
- growth (U251 CNS): 88.7%
- growth (PC-3 prostate): 56.8%
- growth (SK-MEL-5 melanoma): 50.7%
- growth (UACC-62 melanoma): 55.2%
- growth (LOX IMVI melanoma): 76%
- growth (SK-MEL-28 melanoma): 100%

Compound: NC[C@@H]1CCN(c2cc3c(cc2F)c(=O)n(N)c(=O)n3Cc2ccc(-c3ccccc3)cc2)C1
- growth (DU-145 prostate): 102%
- growth (K-562 leukemia): -44% (active)
- growth (MALME-3M melanoma): 121%
- growth (MDA-MB-231 breast): 89.7%
- growth (RXF 393 renal): 74.7%
- growth (SF-268 CNS): 83.1%
- growth (SF-295 CNS): 96.5%
- growth (SF-539 CNS): 90%
- growth (UACC-257 melanoma): 112%
- growth (M14 melanoma): 68.8%
- growth (HCT-15 colon): 50.1%
- growth (HT29 colon): 30.4%
- growth (SNB-19 CNS): 102%
- growth (U251 CNS): 64.5%
- growth (PC-3 prostate): 71.4%
- growth (SK-MEL-5 melanoma): 72.4%
- growth (UACC-62 melanoma): 94.6%
- growth (LOX IMVI melanoma): 78.9%
- growth (SK-MEL-28 melanoma): 113%

Compound: COc1ccc(N(C)c2nc(Cl)nc3ccn(C)c23)cc1
- growth (DU-145 prostate): 2.61% (active)
- growth (K-562 leukemia): 7.28% (active)
- growth (MALME-3M melanoma): 84.8%
- growth (MDA-MB-231 breast): 0.175% (active)
- growth (RXF 393 renal): 48.3%
- growth (SF-268 CNS): 24.3%
- growth (SF-295 CNS): 15.5%
- growth (SF-539 CNS): -32% (active)
- growth (UACC-257 melanoma): 49.6%
- growth (M14 melanoma): -0.998% (active)
- growth (HCT-15 colon): 12.6%
- growth (HT29 colon): -2.47% (active)
- growth (SNB-19 CNS): 25.3%
- growth (U251 CNS): 3.67% (active)
- growth (PC-3 prostate): 16.1%
- growth (SK-MEL-5 melanoma): -44.2% (active)
- growth (UACC-62 melanoma): 39.1%
- growth (LOX IMVI melanoma): 27.6%
- growth (SK-MEL-28 melanoma): 49.2%

Compound: C=C1C(=O)O[C@H]2[C@H]1CC/C(COC(=O)c1c[nH]c3ccccc13)=C\CC[C@@]1(C)O[C@@H]21
- growth (DU-145 prostate): -68.6% (active)
- growth (K-562 leukemia): -16.1% (active)
- growth (MALME-3M melanoma): -73.7% (active)
- growth (MDA-MB-231 breast): -68.8% (active)
- growth (RXF 393 renal): -90.6% (active)
- growth (SF-268 CNS): -40.8% (active)
- growth (SF-295 CNS): 50.2%
- growth (SF-539 CNS): -61.3% (active)
- growth (UACC-257 melanoma): -58.8% (active)
- growth (M14 melanoma): -64.7% (active)
- growth (HCT-15 colon): -69.5% (active)
- growth (HT29 colon): -59.8% (active)
- growth (SNB-19 CNS): -40.3% (active)
- growth (U251 CNS): -81.2% (active)
- growth (PC-3 prostate): -52.1% (active)
- growth (SK-MEL-5 melanoma): -98.2% (active)
- growth (UACC-62 melanoma): -69.1% (active)
- growth (LOX IMVI melanoma): -94.8% (active)
- growth (SK-MEL-28 melanoma): -63.8% (active)

Compound: Cc1cccc(C)c1NC(=O)CN(CC(C)C)CC(O)COc1ccccc1 (centres undefined)
- growth (DU-145 prostate): 111%
- growth (K-562 leukemia): 96%
- growth (MALME-3M melanoma): 103%
- growth (MDA-MB-231 breast): 93.5%
- growth (RXF 393 renal): 103%
- growth (SF-268 CNS): 102%
- growth (SF-295 CNS): 88%
- growth (SF-539 CNS): 97.6%
- growth (UACC-257 melanoma): 110%
- growth (M14 melanoma): 87.8%
- growth (HCT-15 colon): 90.7%
- growth (HT29 colon): 85.5%
- growth (SNB-19 CNS): 108%
- growth (U251 CNS): 99.7%
- growth (PC-3 prostate): 86.3%
- growth (SK-MEL-5 melanoma): 95.5%
- growth (UACC-62 melanoma): 83.9%
- growth (LOX IMVI melanoma): 95.3%
- growth (SK-MEL-28 melanoma): 109%

Compound: CN1CCN(/C=C2\CC(C(=O)NCc3ccc(Cl)cc3Cl)NC2=O)CC1 (centres undefined)
- growth (DU-145 prostate): 108%
- growth (K-562 leukemia): 95.7%
- growth (MALME-3M melanoma): 98.6%
- growth (MDA-MB-231 breast): 104%
- growth (RXF 393 renal): 103%
- growth (SF-268 CNS): 97.9%
- growth (SF-295 CNS): 110%
- growth (SF-539 CNS): 102%
- growth (UACC-257 melanoma): 93.2%
- growth (M14 melanoma): 110%
- growth (HCT-15 colon): 108%
- growth (HT29 colon): 99%
- growth (SNB-19 CNS): 100%
- growth (U251 CNS): 100%
- growth (PC-3 prostate): 90.9%
- growth (SK-MEL-5 melanoma): 95.8%
- growth (UACC-62 melanoma): 96.6%
- growth (SK-MEL-28 melanoma): 110%

Compound: CC(=O)OC[C@]12CC[C@@H](c3cn(Cc4ccc(Cn5cc([C@@H]6CC[C@]7(COC(C)=O)CC[C@]8(C)[C@H](CC[C@@H]9[C@@]%10(C)CC[C@H](OC(C)=O)C(C)(C)[C@@H]%10CC[C@]98C)[C@@H]67)nn5)cc4)nn3)[C@@H]1[C@H]1CC[C@@H]3[C@@]4(C)CC[C@H](OC(C)=O)C(C)(C)[C@@H]4CC[C@@]3(C)[C@]1(C)CC2
- growth (DU-145 prostate): 103%
- growth (K-562 leukemia): 94.7%
- growth (MALME-3M melanoma): 98.8%
- growth (MDA-MB-231 breast): 96.9%
- growth (RXF 393 renal): 105%
- growth (SF-268 CNS): 88.8%
- growth (SF-295 CNS): 98.8%
- growth (SF-539 CNS): 98.7%
- growth (UACC-257 melanoma): 93.3%
- growth (M14 melanoma): 103%
- growth (HCT-15 colon): 102%
- growth (HT29 colon): 97.2%
- growth (SNB-19 CNS): 96.7%
- growth (U251 CNS): 103%
- growth (PC-3 prostate): 104%
- growth (SK-MEL-5 melanoma): 105%
- growth (UACC-62 melanoma): 95.8%
- growth (SK-MEL-28 melanoma): 99.8%

Compound: CCC[S@](=O)c1ccc2nc(NC(=O)OC)[nH]c2c1
- growth (DU-145 prostate): 106%
- growth (K-562 leukemia): 92.3%
- growth (MALME-3M melanoma): 104%
- growth (MDA-MB-231 breast): 96.4%
- growth (RXF 393 renal): 115%
- growth (SF-268 CNS): 102%
- growth (SF-295 CNS): 99.9%
- growth (SF-539 CNS): 96.6%
- growth (UACC-257 melanoma): 69.3%
- growth (M14 melanoma): 98.9%
- growth (HCT-15 colon): 98.9%
- growth (HT29 colon): 79.2%
- growth (SNB-19 CNS): 95.2%
- growth (U251 CNS): 89.1%
- growth (PC-3 prostate): 89.8%
- growth (SK-MEL-5 melanoma): 98.7%
- growth (UACC-62 melanoma): 89.8%
- growth (LOX IMVI melanoma): 96.5%
- growth (SK-MEL-28 melanoma): 107%
